Laboratory results: the supplement of paper PMC4466140

Key:
Assay in all cases: SPOT peptide array binding signal intensity (averaged, normalized) (arbitrary units (background-subtracted, floor 0; scale differs between SH3 domains)); higher = stronger binding of the SH3 domain to the peptide
AgAbp1 = molecular target: AgAbp1
Summary of the method: (§1)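 GST-SH3 fusions from four yeast species, purified on glutathione Sepharose, were incubated at 10 μg/ml overnight at 4°C on membranes of synthetic 15-mer peptides in which cysteines were replaced with serines. Binding signal is the normalized, background-subtracted spot intensity averaged over replicates, in domain-specific arbitrary units.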

AgBbc1 = molecular target: AgBbc1
Summary of the method: as §1

AgBem1-D1 = molecular target: AgBem1-D1
Summary of the method: as §1

AgBzz1-D1 = molecular target: AgBzz1-D1
Summary of the method: as §1

AgBzz1-D2 = molecular target: AgBzz1-D2
Summary of the method: as §1

AgCyk3 = molecular target: AgCyk3
Summary of the method: as §1

AgFus1 = molecular target: AgFus1
Summary of the method: as §1

AgHof1 = molecular target: AgHof1
Summary of the method: as §1

AgHse1 = molecular target: AgHse1
Summary of the method: as §1

AgLsb1 = molecular target: AgLsb1
Summary of the method: as §1

AgLsb4 = molecular target: AgLsb4
Summary of the method: as §1

AgMyo5 = molecular target: AgMyo5
Summary of the method: as §1

AgNbp2 = molecular target: AgNbp2
Summary of the method: as §1

AgRvs167 = molecular target: AgRvs167
Summary of the method: as §1

AgSho1 = molecular target: AgSho1
Summary of the method: as §1

AgSla1-D1-D2 = molecular target: AgSla1-D1-D2
Summary of the method: as §1

AgSla1-D3 = molecular target: AgSla1-D3
Summary of the method: as §1

CaAbp1-D1 = molecular target: CaAbp1-D1
Summary of the method: as §1

CaAbp1-D2 = molecular target: CaAbp1-D2
Summary of the method: as §1

CaBbc1 = molecular target: CaBbc1
Summary of the method: as §1

CaBem1-D1 = molecular target: CaBem1-D1
Summary of the method: as §1

CaBzz1-D1 = molecular target: CaBzz1-D1
Summary of the method: as §1

CaBzz1-D2 = molecular target: CaBzz1-D2
Summary of the method: as §1

CaCyk3 = molecular target: CaCyk3
Summary of the method: as §1

CaFus1 = molecular target: CaFus1
Summary of the method: as §1

CaHof1 = molecular target: CaHof1
Summary of the method: as §1

CaHse1 = molecular target: CaHse1
Summary of the method: as §1

CaLsb1 = molecular target: CaLsb1
Summary of the method: as §1

CaLsb4 = molecular target: CaLsb4
Summary of the method: as §1

CaMyo5 = molecular target: CaMyo5
Summary of the method: as §1

CaNbp2 = molecular target: CaNbp2
Summary of the method: as §1

CaRvs167 = molecular target: CaRvs167
Summary of the method: as §1

CaRvs167-3 = molecular target: CaRvs167-3
Summary of the method: as §1

CaSho1 = molecular target: CaSho1
Summary of the method: as §1

CaSla1-D1-D2 = molecular target: CaSla1-D1-D2
Summary of the method: as §1

CaSla1-D3 = molecular target: CaSla1-D3
Summary of the method: as §1

ScAbp1 = molecular target: ScAbp1
Summary of the method: as §1

ScBbc1 = molecular target: ScBbc1
Summary of the method: as §1

ScBem1-D1 = molecular target: ScBem1-D1
Summary of the method: as §1

ScBzz1-D1 = molecular target: ScBzz1-D1
Summary of the method: as §1

ScBzz1-D2 = molecular target: ScBzz1-D2
Summary of the method: as §1

ScCyk3 = molecular target: ScCyk3
Summary of the method: as §1

ScFus1 = molecular target: ScFus1
Summary of the method: as §1

ScHof1 = molecular target: ScHof1
Summary of the method: as §1

ScHse1 = molecular target: ScHse1
Summary of the method: as §1

ScLsb1 = molecular target: ScLsb1
Summary of the method: as §1

ScLsb2 = molecular target: ScLsb2
Summary of the method: as §1

ScLsb3 = molecular target: ScLsb3
Summary of the method: as §1

ScLsb4 = molecular target: ScLsb4
Summary of the method: as §1

ScMyo3 = molecular target: ScMyo3
Summary of the method: as §1

ScMyo5 = molecular target: ScMyo5
Summary of the method: as §1

ScNbp2 = molecular target: ScNbp2
Summary of the method: as §1

ScPex13 = molecular target: ScPex13
Summary of the method: as §1

ScRvs167 = molecular target: ScRvs167
Summary of the method: as §1

ScSho1 = molecular target: ScSho1
Summary of the method: as §1

ScSla1-D1-D2 = molecular target: ScSla1-D1-D2
Summary of the method: as §1

ScSla1-D3 = molecular target: ScSla1-D3
Summary of the method: as §1

SpAbp1-D1 = molecular target: SpAbp1-D1
Summary of the method: as §1

SpBbc1 = molecular target: SpBbc1
Summary of the method: as §1

SpBzz1-D1 = molecular target: SpBzz1-D1
Summary of the method: as §1

SpBzz1-D2 = molecular target: SpBzz1-D2
Summary of the method: as §1

SpCyk3 = molecular target: SpCyk3
Summary of the method: as §1

SpHof1 = molecular target: SpHof1
Summary of the method: as §1

SpHof1-2 = molecular target: SpHof1-2
Summary of the method: as §1

SpHof1-3 = molecular target: SpHof1-3
Summary of the method: as §1

SpHse1 = molecular target: SpHse1
Summary of the method: as §1

SpLsb1 = molecular target: SpLsb1
Summary of the method: as §1

SpLsb4 = molecular target: SpLsb4
Summary of the method: as §1

SpMyo1 = molecular target: SpMyo1
Summary of the method: as §1

SpNbp2 = molecular target: SpNbp2
Summary of the method: as §1

SpPex13 = molecular target: SpPex13
Summary of the method: as §1

SpRvs167 = molecular target: SpRvs167
Summary of the method: as §1

SpSla1-D1-D2 = molecular target: SpSla1-D1-D2
Summary of the method: as §1

SpSla1-D3 = molecular target: SpSla1-D3
Summary of the method: as §1

## VLRFLGFPLPIFEKG
AgAbp1
  SPOT peptide array binding signal intensity: 2
AgBbc1
  SPOT peptide array binding signal intensity: ≤ 0
AgBem1-D1
  SPOT peptide array binding signal intensity: 24.5
AgBzz1-D1
  SPOT peptide array binding signal intensity: 15
AgBzz1-D2
  SPOT peptide array binding signal intensity: ≤ 0
AgCyk3
  SPOT peptide array binding signal intensity: ≤ 0
AgFus1
  SPOT peptide array binding signal intensity: 393
AgHof1
  SPOT peptide array binding signal intensity: 9
AgHse1
  SPOT peptide array binding signal intensity: 845
AgLsb1
  SPOT peptide array binding signal intensity: 7.75
AgLsb4
  SPOT peptide array binding signal intensity: 36
AgMyo5
  SPOT peptide array binding signal intensity: 0.5
AgNbp2
  SPOT peptide array binding signal intensity: ≤ 0
AgRvs167
  SPOT peptide array binding signal intensity: 1.67
AgSho1
  SPOT peptide array binding signal intensity: 31
AgSla1-D1-D2
  SPOT peptide array binding signal intensity: 3
AgSla1-D3
  SPOT peptide array binding signal intensity: 2
CaAbp1-D1
  SPOT peptide array binding signal intensity: 4
CaAbp1-D2
  SPOT peptide array binding signal intensity: 3.5
CaBbc1
  SPOT peptide array binding signal intensity: ≤ 0
CaBem1-D1
  SPOT peptide array binding signal intensity: ≤ 0
CaBzz1-D1
  SPOT peptide array binding signal intensity: ≤ 0
CaBzz1-D2
  SPOT peptide array binding signal intensity: 0.25
CaCyk3
  SPOT peptide array binding signal intensity: ≤ 0
CaFus1
  SPOT peptide array binding signal intensity: 3750
CaHof1
  SPOT peptide array binding signal intensity: ≤ 0
CaHse1
  SPOT peptide array binding signal intensity: 35.8
CaLsb1
  SPOT peptide array binding signal intensity: 1
CaLsb4
  SPOT peptide array binding signal intensity: ≤ 0
CaMyo5
  SPOT peptide array binding signal intensity: ≤ 0
CaNbp2
  SPOT peptide array binding signal intensity: 129
CaRvs167
  SPOT peptide array binding signal intensity: 8.5
CaRvs167-3
  SPOT peptide array binding signal intensity: 22.2
CaSho1
  SPOT peptide array binding signal intensity: 496
CaSla1-D1-D2
  SPOT peptide array binding signal intensity: 4
CaSla1-D3
  SPOT peptide array binding signal intensity: 4
ScAbp1
  SPOT peptide array binding signal intensity: 1.5
ScBbc1
  SPOT peptide array binding signal intensity: 1.5
ScBem1-D1
  SPOT peptide array binding signal intensity: 11.5
ScBzz1-D1
  SPOT peptide array binding signal intensity: 24
ScBzz1-D2
  SPOT peptide array binding signal intensity: 14
ScCyk3
  SPOT peptide array binding signal intensity: 80.5
ScFus1
  SPOT peptide array binding signal intensity: 404
ScHof1
  SPOT peptide array binding signal intensity: ≤ 0
ScHse1
  SPOT peptide array binding signal intensity: 2000
ScLsb1
  SPOT peptide array binding signal intensity: ≤ 0
ScLsb2
  SPOT peptide array binding signal intensity: ≤ 0
ScLsb3
  SPOT peptide array binding signal intensity: ≤ 0
ScLsb4
  SPOT peptide array binding signal intensity: ≤ 0
ScMyo3
  SPOT peptide array binding signal intensity: 0.5
ScMyo5
  SPOT peptide array binding signal intensity: ≤ 0
ScNbp2
  SPOT peptide array binding signal intensity: 19
ScPex13
  SPOT peptide array binding signal intensity: ≤ 0
ScRvs167
  SPOT peptide array binding signal intensity: ≤ 0
ScSho1
  SPOT peptide array binding signal intensity: 662
ScSla1-D1-D2
  SPOT peptide array binding signal intensity: 3
ScSla1-D3
  SPOT peptide array binding signal intensity: ≤ 0
SpAbp1-D1
  SPOT peptide array binding signal intensity: 1
SpBbc1
  SPOT peptide array binding signal intensity: ≤ 0
SpBzz1-D1
  SPOT peptide array binding signal intensity: 3.5
SpBzz1-D2
  SPOT peptide array binding signal intensity: 1
SpCyk3
  SPOT peptide array binding signal intensity: 3
SpHof1
  SPOT peptide array binding signal intensity: 13.8
SpHof1-2
  SPOT peptide array binding signal intensity: 5.5
SpHof1-3
  SPOT peptide array binding signal intensity: 486
SpHse1
  SPOT peptide array binding signal intensity: 1290
SpLsb1
  SPOT peptide array binding signal intensity: ≤ 0
SpLsb4
  SPOT peptide array binding signal intensity: ≤ 0
SpMyo1
  SPOT peptide array binding signal intensity: ≤ 0
SpNbp2
  SPOT peptide array binding signal intensity: 37.5
SpPex13
  SPOT peptide array binding signal intensity: 5
SpRvs167
  SPOT peptide array binding signal intensity: ≤ 0
SpSla1-D1-D2
  SPOT peptide array binding signal intensity: 3
SpSla1-D3
  SPOT peptide array binding signal intensity: 1
